In the supplement of paper PMC3842684:

Each compound was assayed on P. falciparum NF54-pfs16-GFP late (IV-V) stage gametocytes (assay: relative % inhibition of viable gametocyte number; higher = more gametocytocidal). Settings: 5 µM; stage: late (IV-V) gametocyte; incubation 72 h.
Method in brief: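 Magnet-isolated NF54 pfs16-GFP gametocytes at early (I/IIa, day 2) or late (day 8) stage were exposed to compound at 5 or 0.5 µM for 72 h at 37°C, 5% CO2, 5% O2, at 10% parasitaemia and 0.1% haematocrit. Elongated GFP objects with MitoTracker Red signal above cut-off were counted as viable by confocal imaging. Relative inhibition was normalised to in-plate vehicle and positive-control wells.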

SMILES | relative % inhibition [%]
COc1ccc(CNC(=O)c2cc3c(=O)n4ccccc4nc3n(CCc3ccccc3)c2=N)cc1 | -9.45
COc1ccc(C=C2SC(Nc3ccccc3)=NC2=O)cc1 | 61.6
COc1ccc2nc(C)cc(Nc3cccc(O)c3)c2c1 | -9.92
CCOc1cccc(C(=O)Nc2ccc(-c3nc4ccccc4[nH]3)cc2)c1 | 17.9
CCOC(=O)c1cnc2c(CC)cccc2c1O | 45.2
COc1ccccc1N1CCN(C(CNS(=O)(=O)c2ccc(Cl)cc2)c2cccnc2)CC1 (centres undefined) | 32.7
CN1CCN(c2ncnc3c2[nH]c2ccc(Cl)cc23)CC1 | 7.14
CC(Oc1ccc(NC(=O)c2cccs2)cc1)C(=O)c1ccc(Cl)cc1 (centres undefined) | 52.1
CCOC(=O)c1cnc2ccc(OC)cc2c1Nc1ccc(N2CCN(C)CC2)cc1 | 19.4
Cc1ccc(C(=O)c2oc3ccc4c(C)cc(=O)oc4c3c2C)cc1 | 12
COc1ccc(CCn2c(=N)c(C(=O)NCc3cccnc3)cc3c(=O)n4cccc(C)c4nc32)cc1 | 11.2
CN(C)CCCNCc1ccc(-c2ccc(F)c(Cl)c2)o1 | 20.8
O=C(NNc1cc(N2CCCC2)nc(N2CCCC2)n1)c1ccccc1 | 16.3
COc1ccc(C(=O)Nc2nonc2-c2ccc(OC)c(OC)c2)cc1Cl | 59.1
CCn1nc(-c2ccc(C(=O)OC)cc2)nc2c(=O)n(C)c(=O)nc1-2 | 76.7
O=C(NC1CCN(Cc2ccccc2)CC1)c1cc(-c2ccncc2)nc2ccc(Cl)cc12 | -1.38
CCOc1c(Cl)cc(CNCC(O)c2ccccc2)cc1OC (centres undefined) | 57.1
CN1CCN(c2nc(Nc3ccc(O)cc3)nc3ccccc23)CC1 | -15.5
CCN(CC)CCCNc1ccnc2cc3ccccc3cc12 | -8.3
Cc1cc(C)c2nc(N3CCC(C(=O)NCCCN4CCC(N5CCCCC5)CC4)CC3)sc2c1 | 44.2

SMILES | relative % inhibition [%]
CNCCCNc1ccnc2cc(Cl)ccc12 | 39.1
CCOc1cc2c(cc1OCC)C(c1cc(OC)c(O)cc1Cl)NCC2 (centres undefined) | 48.3
CN(C)c1ccc(N=Cc2ccc(N3CCOCC3)cc2)cc1 | 62
Cc1cccc(Nc2nc(N)c3ccccc3n2)c1 | 5.81
CCOC(=O)C1=C(c2ccccc2)N=c2sc(=Cc3cc(C)n(-c4ccc(F)cc4)c3C)c(=O)n2C1c1cccc(OC)c1OC (centres undefined) | 59.1
Oc1ccc2ccccc2c1CNc1nc2ccccc2[nH]1 | 12
O=C(Nc1ccc(N2CCN(Cc3ccccc3)CC2)cc1)c1cccs1 | 16.2
CN(C)CCNc1cc(-c2ccccc2)nc2ccccc12 | 6.35
Cc1ccc(C)c(Cn2c(N3CCC(C(=O)NCc4cccs4)CC3)nc3ccccc32)c1 | 31.6
CCOc1cc(Cl)c(C(C)NC(=O)c2ccccc2)cc1OCC (centres undefined) | 38.7
O=C(Nc1cccc(-c2nc3ccccc3[nH]2)c1)c1cccc(NC(=O)c2ccco2)c1 | 0.95
Oc1c2c(nc3ccccc13)CCCC2 | 90.8
COc1ccc(CNC2CCN(c3ccc(NC(=O)c4cccc(Cl)c4)cc3)CC2)cc1OC | -22
Cc1ccc(CN2CCC(C(=O)Nc3ccc(-c4cc5ccccc5[nH]4)cc3)CC2)o1 | -13.5
FC(F)(F)c1cccc(Nc2nc(-c3ccccc3)nc3ncccc23)c1 | -1.26
COc1ccc(-c2nc(NC(=O)CS(=O)(=O)c3ccc(F)cc3)sc2C)cc1 | 92.9
OC1=C2C(=Nc3ccccc3SC2c2ccc(Br)cc2)c2ccccc21 (centres undefined) | 73
CCc1ccc(Nc2cc(C)nc3nc(C)nn23)cc1 | 16.9
Cc1ccc(-c2cc3c(SCC(=O)Nc4cc(C(F)(F)F)ccc4Cl)nccn3n2)cc1 | -15.9
